Results filed as inconclusive are left out. Where a call stands in place of a potency, no number is given. The source made the active and inactive calls. Calls come from the whole dose curve; as a rule, active = well fitted inhibition curve with a large enough effect; inconclusive = small, poorly fitted or top-dose-only effect; inactive = flat fitted curve, though single readings scatter.

The values that follow come from PubChem BioAssay (NCATS).
Potency is the fitted concentration of half-maximal effect.

A short description of the assay: qHTS to identify inhibitors of the type 1 interferon - major histocompatibility complex class I in skeletal muscle: primary screen against the NCATS Pharmaceutical Collection (AID 1347407).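 Note: luminescence of HiBiT knocked into endogenous HLA-B as interferon-induced MHC class I level.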 As to conditions: human skeletal muscle cells, IFN-b-induced MHC-I HiBiT luminescence, 24 h; series mostly up to 45.9 µM. Summed up: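 HLA-B HiBiT myoblasts, dexamethasone-free growth medium + 4 ng/ml IFN-b; compounds pinned 1 h after seeding, […] from 46 uM; 24 h, 37 C, 5% CO2; lytic HiBiT detection, 10 min RT, luminescence.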
(qHTS replaces the single test concentration by a dilution series.)
`CCOC(=O)NC(O)C(Cl)(Cl)Cl` (configuration not stated): the Potency entry was “inactive”.

As to `Nc1ccccc1C(=O)OCC(O)CO` (configuration not stated), the Potency entry was “inactive”.

For `CCOC(=O)C1(c2ccccc2)CCN(CCc2ccc(N)cc2)CC1`, the Potency entry is “inactive”.

Turning to `C[C@]12CC[C@H]3[C@@H](CCC4=CC(=O)CC[C@@]43C)[C@@H]1CC[C@@H]2C(=O)O`, the Potency result was “inactive”.

As for `CCC(=O)C(CCN(C)C)(c1ccccc1)c1ccccc1`, the Potency result is “inactive”.

Turning to `COc1cc(C[C@@H](C)N)c(OC)cc1Br`, the Potency result was “inactive”.

Consider `OC(c1ccccc1)(c1ccccc1)C1CCNCC1`, for which the Potency result is “inactive”.

`Sc1ccccc1Cl`: the Potency result is “inactive”.

Regarding `COc1ccc(CN2CCNCC2)c(OC)c1OC`, the Potency result is “inactive”.

As for `CC1COC2(c3ccccc3Cl)c3cc(Cl)ccc3NC(=O)CN12` (configuration not stated), the Potency entry is “inactive”.

Turning to `Nc1ccc(N)cc1`, the Potency entry was “inactive”.

For `COc1cc(CC(C)N)c(OC)cc1Br` (configuration not stated), the Potency entry was “inactive”.

`C[C@H]1CNCCc2ccc(Cl)cc21`: the Potency result was “inactive”.

As to `C[C@H]1C(=O)O[C@@H]2CCN3CC=C(COC(=O)[C@](C)(O)[C@]1(C)O)[C@H]23`, the Potency result was “inactive”.

`C=CC[C@]1(O)CC[C@H]2[C@@H]3CCC4=CC(=O)CCC4=C3C=C[C@@]21C`: the Potency result was “inactive”.

With `Cc1ccc([N+](=O)[O-])[c]2c1[O][Hg]2`, the Potency is 11.8 µM (active).

For the compound `CC(Cc1ccc2c(c1)OCO2)NO` (configuration not stated), the Potency result is “inactive”.

For `O=C(N[C@H]1N=C(c2ccccc2F)c2cccc3c2N(CC3)C1=O)c1cc2ccccc2[nH]1`, the Potency result was “inactive”.

With `CN(C)C(=S)SSC(=S)N(C)C`, the Potency entry is “inactive”.

Consider `CN1C(=O)CN=C(c2ccccc2)c2cc([N+](=O)[O-])ccc21`, for which the Potency entry was “inactive”.

For `c1ccc2nc(N3CCNCC3)ccc2c1`, the Potency result is “inactive”.

`O=c1[nH]c2cc(Cl)ccc2n1C1CCNCC1`: the Potency entry was “inactive”.
